The term inhibition denotes the change of the read-out against control, counted positive when it falls.

“And” between values parts separate entries of the source, which are not always exact repeats. Equal values may be shown once.

The text below walks through data of ChEMBL document CHEMBL1961873, “Compounds: GSK PKIS; Assays: Nanosyn kinase panel” (2012).

Test [1] concerns the target Dual specificity protein kinase CLK3 (Homo sapiens) (UniProt P49761). To be noted: at 1 µM.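 Also: each value is the mean inhibition of CLK3.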
Test [2] concerns the target Dual specificity tyrosine-phosphorylation-regulated kinase 1A (Homo sapiens) (UniProt Q13627). To be noted: at 0.1 µM.
Test [3] shares this target. The note with it: at 1 µM.
The target in test [4] is Dual specificity tyrosine-phosphorylation-regulated kinase 1B (Homo sapiens) (UniProt Q9Y463). The note with it: at 0.1 µM.
Sequence of Dual specificity tyrosine-phosphorylation-regulated kinase 1B (Homo sapiens) (Q9Y463 whole entry, looked up): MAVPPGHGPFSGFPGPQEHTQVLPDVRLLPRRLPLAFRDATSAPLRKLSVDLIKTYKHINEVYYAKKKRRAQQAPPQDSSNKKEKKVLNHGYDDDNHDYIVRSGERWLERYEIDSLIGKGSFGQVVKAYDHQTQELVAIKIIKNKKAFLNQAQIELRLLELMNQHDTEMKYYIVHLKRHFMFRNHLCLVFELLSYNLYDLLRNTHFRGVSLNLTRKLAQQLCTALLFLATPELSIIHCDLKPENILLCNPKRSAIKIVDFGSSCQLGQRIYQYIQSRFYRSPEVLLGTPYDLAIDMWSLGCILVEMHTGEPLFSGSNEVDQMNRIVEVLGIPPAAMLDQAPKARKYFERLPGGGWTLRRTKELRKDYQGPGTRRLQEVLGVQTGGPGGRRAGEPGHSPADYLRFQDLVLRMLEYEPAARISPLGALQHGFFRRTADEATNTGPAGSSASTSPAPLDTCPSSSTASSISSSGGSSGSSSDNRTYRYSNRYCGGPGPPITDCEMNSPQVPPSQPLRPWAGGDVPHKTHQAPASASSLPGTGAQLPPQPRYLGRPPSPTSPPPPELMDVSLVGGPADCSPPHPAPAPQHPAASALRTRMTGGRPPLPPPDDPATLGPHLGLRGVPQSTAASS
The target is the same in test [5]. To be noted: at 1 µM.
Test [6] has as its target T1, Dual specificity tyrosine-phosphorylation-regulated kinase 2 (Homo sapiens) (UniProt Q92630).
T1 sequence (whole entry): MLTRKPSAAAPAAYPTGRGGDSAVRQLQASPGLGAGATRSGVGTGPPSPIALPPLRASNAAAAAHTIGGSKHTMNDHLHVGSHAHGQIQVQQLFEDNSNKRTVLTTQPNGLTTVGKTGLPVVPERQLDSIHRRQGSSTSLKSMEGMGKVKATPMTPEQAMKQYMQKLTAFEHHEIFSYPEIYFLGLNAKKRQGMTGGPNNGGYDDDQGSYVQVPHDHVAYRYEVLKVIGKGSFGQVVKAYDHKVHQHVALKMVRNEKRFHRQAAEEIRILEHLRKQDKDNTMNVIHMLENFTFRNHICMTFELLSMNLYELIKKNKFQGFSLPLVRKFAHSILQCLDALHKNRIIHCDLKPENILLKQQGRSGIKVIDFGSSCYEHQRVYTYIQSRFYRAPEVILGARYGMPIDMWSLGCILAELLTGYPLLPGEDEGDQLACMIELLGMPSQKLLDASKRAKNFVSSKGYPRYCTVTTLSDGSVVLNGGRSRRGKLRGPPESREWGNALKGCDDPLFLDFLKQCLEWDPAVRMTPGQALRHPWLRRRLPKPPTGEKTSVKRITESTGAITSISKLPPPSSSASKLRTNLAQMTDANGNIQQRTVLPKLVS
To be noted: at 0.1 µM.

Test [7] concerns the target T1, Dual specificity tyrosine-phosphorylation-regulated kinase 2 (Homo sapiens). To be noted: at 1 µM.
The target of test [8] is Glycogen synthase kinase-3 alpha (Homo sapiens) (UniProt P49840). The note with it: at 0.1 µM.
Sequence of Glycogen synthase kinase-3 alpha (Homo sapiens) (P49840 2-483 limits assumed): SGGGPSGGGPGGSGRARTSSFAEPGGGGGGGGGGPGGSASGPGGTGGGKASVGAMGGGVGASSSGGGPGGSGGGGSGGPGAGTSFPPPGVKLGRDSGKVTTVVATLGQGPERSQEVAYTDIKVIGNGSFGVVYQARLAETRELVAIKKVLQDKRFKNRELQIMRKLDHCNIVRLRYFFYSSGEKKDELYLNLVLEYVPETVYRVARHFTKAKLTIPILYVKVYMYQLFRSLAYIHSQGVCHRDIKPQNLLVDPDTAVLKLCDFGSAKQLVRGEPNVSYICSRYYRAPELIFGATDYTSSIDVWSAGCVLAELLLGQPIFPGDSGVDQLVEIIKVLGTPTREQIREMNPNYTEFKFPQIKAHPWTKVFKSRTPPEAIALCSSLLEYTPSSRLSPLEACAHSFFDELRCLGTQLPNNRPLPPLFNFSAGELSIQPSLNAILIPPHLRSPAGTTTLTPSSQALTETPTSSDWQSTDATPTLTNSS
Test [9] has the same target. The note with it: at 1 µM.
For test [10], the target named is Glycogen synthase kinase-3 beta (Homo sapiens) (UniProt P49841). The note with it: at 0.1 µM.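 Also: values are mean percent inhibition of GSK3B activity, from the GSK Published Kinase Inhibitor Set (PKIS) screening dataset.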
Sequence of Glycogen synthase kinase-3 beta (Homo sapiens) (P49841 whole entry, looked up): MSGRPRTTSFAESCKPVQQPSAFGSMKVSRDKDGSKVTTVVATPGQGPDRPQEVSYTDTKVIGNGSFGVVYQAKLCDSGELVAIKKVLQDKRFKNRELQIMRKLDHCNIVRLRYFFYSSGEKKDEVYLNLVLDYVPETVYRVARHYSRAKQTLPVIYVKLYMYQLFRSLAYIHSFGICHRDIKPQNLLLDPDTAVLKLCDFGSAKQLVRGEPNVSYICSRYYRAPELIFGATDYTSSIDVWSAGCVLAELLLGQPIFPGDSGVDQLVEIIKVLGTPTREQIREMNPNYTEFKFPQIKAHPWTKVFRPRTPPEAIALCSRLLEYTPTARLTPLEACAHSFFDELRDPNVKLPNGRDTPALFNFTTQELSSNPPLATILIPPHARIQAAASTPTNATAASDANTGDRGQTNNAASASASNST

Sequence of Dual specificity protein kinase CLK3 (Homo sapiens) (P49761 whole entry, looked up): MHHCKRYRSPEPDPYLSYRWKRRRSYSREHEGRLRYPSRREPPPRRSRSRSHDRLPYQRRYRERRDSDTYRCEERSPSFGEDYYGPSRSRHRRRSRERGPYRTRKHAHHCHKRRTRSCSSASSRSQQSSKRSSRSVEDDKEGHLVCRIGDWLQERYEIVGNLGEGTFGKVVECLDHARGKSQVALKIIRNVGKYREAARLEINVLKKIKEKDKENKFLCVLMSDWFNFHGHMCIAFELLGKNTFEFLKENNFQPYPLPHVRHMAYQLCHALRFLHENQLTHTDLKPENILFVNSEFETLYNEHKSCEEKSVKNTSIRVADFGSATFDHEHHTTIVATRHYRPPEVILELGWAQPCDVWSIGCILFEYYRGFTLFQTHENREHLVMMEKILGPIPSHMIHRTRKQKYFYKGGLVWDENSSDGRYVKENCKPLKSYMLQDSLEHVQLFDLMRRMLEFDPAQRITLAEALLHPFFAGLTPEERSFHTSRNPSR

Consider `COc1c(C(N)=O)cc(-c2ccc(Cl)cc2)cc1-c1ccc(S(N)(=O)=O)cc1`, for which the inhibition in test [1] was 0.31%; in [2], 3.11%; in test [3] it was 4.97%; in [4], -0.92%; in [5], -0.01%; in test [6], 3.75%. Also, the inhibition worked out at 8.4% in [7], 1.76% in test [8], 2.57% in [9] and 0.69% in test [10].

Turning to `Fc1ccc(Nc2nccc(-c3c(-c4ccc(C(F)(F)F)cc4)nn4ncccc34)n2)cc1F`, the inhibition in test [1] came out at 4.71%; in test [2], 2.73%; in test [3], 5.39%; in test [4], 1.21%; in [5], 2.44%; in [6], 2.31%. Besides, the inhibition in [7] turned out to be 3.44%; in test [8], 2.05%; in [9] it was 4.32%; in test [10], 1.37%.

On to `COC(=O)Nc1nc2cc(Oc3ccc(NC(=O)Nc4ccccc4)cc3)ccc2[nH]1`, for which the inhibition was 2% in [1]; 0.64% in test [2]; 2.92% in test [3]; -0.93% in [4]; 1.92% in test [5]; 0.59% in test [6]. Further, the inhibition in test [7] was found to be 0.89%; in [8], 4.23%; in test [9] it was 8.26%; in test [10], 3.5%.

For the compound `CCCNc1cccc(-n2ncc3c(N/N=C/c4ccncc4)ncnc32)c1`, the inhibition in test [1] was found to be 9.87%; in test [2], 1.44%; in test [3] it was 20.6%; in test [4] it was 0.57%; in [5] it was 9.45%; in [6] it was 2.85%. Besides, the inhibition in test [7] was 14.2%; in test [8] it was 31.9%; in [9], 71.8%; in test [10] it was 24%.

`Cc1cc(O)cc(C)c1/C=C/c1cncc(C(N)=O)c1`: the inhibition was found to be 3.45% in test [1]; 2.36% in test [2]; 6.61% in [3]; 0.87% in test [4]; 2.81% in test [5]; 1.62% in test [6]. The inhibition was determined as 3.99% in [7], 1.54% in [8], 4.08% in test [9] and 1.76% in [10].

For `NS(=O)(=O)c1cccc(N/C=C2\C(=O)Nc3ccccc32)c1`, the inhibition stood at 3.43% in [1]; 4.67% in [2]; 7.61% in [3]; 1.69% in test [4]; 4.25% in [5]; 3.56% in test [6]. Moreover, the inhibition came out at 9.5% in test [7], 4.32% in test [8], 20% in [9] and 3.36% in [10].

In the case of `O=C(O[C@H]1CN[C@H](C#Cc2cc3ncnc(Nc4ccc(OCc5cccc(F)c5)c(Cl)c4)c3s2)C1)N1CCOCC1`, the inhibition in [1] is 2.04%; in [2] it was 2.71%; in test [3] it was 6.81%; in [4], -1.11%; in test [5], -0.95%; in test [6] it was 3.84%. In addition, the inhibition turned out to be 3.68% in test [7], 3.45% in [8], 4.35% in [9] and 2.75% in test [10].

As for `N#Cc1ccc2c(-c3ccnc(NC4CC4)n3)c(-c3ccc(F)cc3)nn2c1`, the inhibition in test [1] was -0.84%; in test [2], 1.91%; in test [3] it was 0.14%; in test [4] it was -0.4%; in [5], -2.94%; in [6], 0.64%. In addition, the inhibition was -0.6% in test [7], 5.27% in test [8], 24.3% in test [9] and 8.49% in [10].

On to `Nc1ncnc2occ(-c3ccc(NC(=O)Nc4cc(C(F)(F)F)ccc4F)cc3)c12`, for which the inhibition is 2.26% and 0.21% in test [1]; 1.15% and 1.58% in test [2]; 4.22% and 0.86% in [3]; 1.3% and 0.83% in [4]; 2.57% and 1.79% in [5]; 2.49% and -1.01% in test [6]. Further, the inhibition in test [7] was 3.45% and -1.47%; in test [8] it was 7.6% and 1.13%; in test [9], 17.5% and 6.32%; in test [10] it was 7.23% and 1.21%.

On to `O=C(O[C@H]1CN[C@H](C#Cc2cc3ncnc(Nc4ccc5c(ccn5Cc5cc(F)ccc5F)c4)c3s2)C1)N1CCOCC1`, for which the inhibition in test [1] is 1.89%; in test [2] it was 2.29%; in [3] it was 4.73%; in [4], 0.4%; in test [5], -1.92%; in [6] it was 3.27%. Further, the inhibition in test [7] was determined as 2.77%; in test [8] it was 3.38%; in [9], 6.08%; in [10], 1.76%.

For the compound `CS(=O)(=O)CCNCc1ccc(-c2ccc3ncnc(Nc4ccc(OCc5cccc(C(F)(F)F)c5)cc4)c3c2)o1`, the inhibition is 1.18% in test [1]; 2.76% in [2]; 5.29% in test [3]; -0.58% in [4]; 1.03% in test [5]; 3.45% in test [6]. Besides, the inhibition in [7] turned out to be 6.22%; in [8] it was 2.81%; in test [9], 1.39%; in [10], 1.65%.

As to `Cc1ccc(-c2cc3c(NC(=O)C4CC4)ncnc3o2)cc1`, the inhibition in test [1] stood at 7.45%; in test [2], 4.14%; in test [3], 12.6%; in test [4], 1.1%; in test [5] it was 4.52%; in [6] it was 2.48%. In addition, the inhibition in test [7] turned out to be 8.21%; in test [8], 12.4%; in test [9], 48.7%; in test [10] it was 7.9%.

Consider `CNC(=O)c1sc(-n2cnc3cc(OC)c(OC)cc32)cc1OCc1ccccc1C(F)(F)F`, for which the inhibition is -0.08% in [1]; 1.4% in [2]; 2.18% in [3]; -0.95% in test [4]; 0.23% in test [5]; 2.15% in [6]. Further, the inhibition was 1.34% in [7], 2.13% in test [8], 5.93% in test [9] and 1.12% in [10].

With `COc1cccc(-n2ncc3c(N/N=C/c4ccc(C(=O)NCCN(C)C)cc4)ncnc32)c1`, the inhibition turned out to be 31.7% in [1]; 38.1% in [2]; 71.6% in test [3]; 17.8% in [4]; 57.1% in test [5]; 20.9% in test [6]. For the same compound, the inhibition stood at 66.3% in test [7], 71.9% in test [8], 82.7% in test [9] and 66.3% in test [10].

`Fc1cccc(COc2ccc(Nc3ncncc3C#Cc3ccccc3)cc2Cl)c1`: the inhibition in test [1] was determined as 2.05%; in test [2], 2.88%; in test [3] it was 5.18%; in [4], 0.4%; in test [5], 1.45%; in test [6], 3.74%. The inhibition was 4.05% in [7], 3.26% in test [8], 4.91% in test [9] and 2.3% in [10].
